PubChem BioAssay
Where “and” joins values, the source holds several entries; their conditions need not be identical. Identical values can stand only once. Results filed as inconclusive are left out. More than one record can exist for a structure, and the calls need not agree. Calls of active or inactive are those of the source.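 Rule for the calls, unless noted: active = compounds whose cell count with miR-34 switched on is under 0.7 times the count with it off; inactive = the rest.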

How the values were obtained:
[1] = system: Hepatitis C virus NS3 helicase; test: blockers of NS3h binding to ssDNA – biochemical, fluorescence polarization, LOPAC1280 library, primary screen (AID 687035; in the data active = inhibition above about 37%); conditions: Purified HCV NS3 helicase, Cy5-dT15 ssDNA binding fluorescence polarization; stronger effect = higher value; concentration not given here
[2] = compounds altering Cy5-DNA-NS3h complex signal – biochemical, LOPAC1280, artefact control for HCV NS3 helicase inhibitor project (AID 687037; call rule not given here); conditions: Cy5-DNA-NS3h complex fluorescence interference counterscreen
[3] = system: Aerobactin synthetase IucA (Klebsiella pneumoniae); test: inhibition of K. pneumoniae IucA enzyme – biochemical, Tocris library, absorbance (AID 1345561; call rule not given here;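 note: 100% = enzyme without compound and 0% = no enzyme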); conditions: purified IucA enzyme assay, absorbance (OD) read-out; stronger effect = lower value;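 tested at 8 µM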
[4] = viability loss in pontine glioma line – cell-based, JHH-DIPG-1, MIPE4.0, CellTiter-Glo, qHTS, dose response (AID 1347062; cut-off not given, nearly all actives have AC50 up to about 27 µM); conditions: JHH-DIPG-1 viability, CellTiter-Glo ATP luminescence
[5] = growth inhibition of DIPG cells – cell-based, MIPE4.0 library, CellTiter-Glo luminescence, qHTS (AID 1347066; cut-off not given, nearly all actives have AC50 up to about 30 µM;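 note: cells exposed to compound for 48 hours before readout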); conditions: SU-DIPG-VI viability, CellTiter-Glo ATP luminescence
[6] = growth inhibition of DIPG cells – cell-based, MIPE5.0 library, qHTS (AID 1347068; cut-off not given, nearly all actives have IC50 up to about 30 µM); conditions: SU-DIPG-XXV viability
[7] = viability loss with induced miR-34 in A549 – imaging, A549 dox-inducible miR-34, nuclei and caspase counts, primary screen (AID 1347080); conditions: A549 miR-34 inducible, Hoechst nuclei count, 48 h
[8] = galactose survival enhancers in mitochondrial complex I cybrids – cell-based, galactose medium, ATP luminescence, primary screen (AID 1645843;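 active = z-score of at least 1.8 in each of two replicates, scored against plate mean and spread of sample wells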;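 note: positive z means more ATP and so rescue of galactose-driven cybrid death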); conditions: complex I mutant cybrid cells, 72 h, stronger effect = higher value
[9] = viability loss in pontine glioma line – cell-based, SU-DIPG-XIII, MIPE4.0, CellTiter-Glo, qHTS, dose response (AID 1347061; cut-off not given, nearly all actives have AC50 up to about 37 µM;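 note: cells exposed to compound for 48 hours before readout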); conditions: CellTiter-Glo ATP luminescence
[10] = viability loss in pontine glioma line – cell-based, SU-DIPG-IV, MIPE4.0, CellTiter-Glo, qHTS, dose response (AID 1347063; cut-off not given, nearly all actives have AC50 up to about 30 µM;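 note: compound exposure lasted 48 hours before the viability readout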); conditions: CellTiter-Glo ATP luminescence
[11] = MELAS cybrid and Rieske KO viability enhancers – cell-based, MELAS cybrids, Rieske KO mouse fibroblasts, CellTiter-Glo, primary screen (AID 1508586;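 active = mean z-score across replicates of 1.96 or higher in either the MELAS or the Rieske mutant cell line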;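 note: z relative to plate mean and SD of compound and empty wells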); conditions: low glucose
[12] = P. berghei load reduction in hepatocytes – cell-based, HepG2, luciferase luminescence, HepG2 viability, primary screen (AID 624349; in the data active = parasite load remaining mostly below about 12%, no sharp cut-off; inactive = mostly above about 10%;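 note: 100% = mean of DMSO negative control wells on the same plate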); conditions: P. berghei liver stage in HepG2, luciferase luminescence, concentration not given here; parasite load remaining: stronger effect = lower value; viability: measured here: HepG2 viability without parasites
[13] = stronger effect = lower value, cell number ratio, induced over uninduced
[14] = measured here: relative caspase fold change +Dox/-Dox
[15] = measured here: total cells with miR-34 induction, stronger effect = lower value
[16] = measured here: total cells without miR-34 induction

Q: Which inhibition [1] does the source give for `CC(C)(Sc1ccc(CCN(CCCCC2CCCCC2)C(=O)NC2CCCCC2)cc1)C(=O)O` here?
A: 3% (inactive)

Q: And the fluorescence ratio (interference) [2]?
A: 1 (inactive)

Q: What about the remaining activity [3] of the same compound?
A: 122% (inactive)

Q: And the outcome [4]?
A: inactive

Q: And the outcome [5]?
A: inactive

Q: What about the outcome [6] of the same compound?
A: inactive

Q: What about the fold change [7, 13] of the same compound?
A: 0.945 (inactive) and 0.954 (inactive) and 0.926 (inactive)

Q: What about the fold change [7, 14] of the same compound?
A: 1.38 and 0.651 and 0.687

Q: And the cell count [7, 15]?
A: 8520 and 5920 and 7310

Q: And the cell count [7, 16]?
A: 9020 and 6210 and 7900

Q: What about the z-score [8] of the same compound?
A: 0.62 (inactive) and 1.14 (inactive)

Q: Which results are given for `O=C(/C=C/c1c(C(=O)O)[nH]c2cc(Cl)cc(Cl)c12)Nc1ccccc1`?
A: remaining activity [3]: 87.2% (inactive); outcome [9]: inactive; outcome [4]: inactive; outcome [10]: inactive; outcome [5]: inactive; fold change [7, 13]: 0.942 (inactive); fold change [7, 14]: 1.32; cell count [7, 15]: 8890; cell count [7, 16]: 9440; z-score [8]: 4.95 (active)

Q: For `Cc1ccc(-c2nn(C(C)(C)C)c3ncnc(N)c23)cc1`, which remaining activity [3] is on record?
A: 109% (inactive)

Q: And the fold change [7, 13]?
A: 1.15 (inactive) and 0.969 (inactive) and 1.02 (inactive)

Q: And the fold change [7, 14]?
A: 0.8 and 0.845 and 0.764

Q: What about the cell count [7, 15] of the same compound?
A: 850 and 2400 and 3230

Q: What about the cell count [7, 16] of the same compound?
A: 738 and 2480 and 3170

Q: What about the z-score ([11]; MELAS cybrid survival, CellTiter-Glo 48 h, stronger effect = higher value) of the same compound?
A: 0.565 (inactive)

Q: And the z-score ([11]; Rieske KO mouse fibroblast survival, CellTiter-Glo 72 h)?
A: -0.238

Q: And the z-score [8]?
A: 0.19 (inactive)

Q: With `CC(C)(C)NCC(O)COc1cccc2[nH]c(=O)[nH]c12` (stereo not drawn) as the compound, how does the inhibition [1] read?
A: -3% (inactive)

Q: What about the fluorescence ratio (interference) [2] of the same compound?
A: 1 (inactive)

Q: And the remaining activity [3]?
A: 89.1% (inactive)

Q: What about the fold change [7, 13] of the same compound?
A: 0.952 (inactive) and 0.913 (inactive)

Q: What about the fold change [7, 14] of the same compound?
A: 1.58 and 1.07

Q: What about the cell count [7, 15] of the same compound?
A: 9940 and 8700

Q: And the cell count [7, 16]?
A: 10400 and 9520

Q: And the z-score [8]?
A: 0.24 (inactive) and 0.505 (inactive)

Q: With `CCCCCCCC/C=C\CCCCCCCC(=O)NCCc1ccc(O)c(O)c1` as the compound, how does the inhibition [1] read?
A: -3% (inactive)

Q: And the fluorescence ratio (interference) [2]?
A: 1 (inactive)

Q: And the remaining activity [3]?
A: 113% (inactive)

Q: And the fold change [7, 13]?
A: 0.822 (inactive) and 1.01 (inactive) and 1 (inactive)

Q: And the fold change [7, 14]?
A: 1.55 and 1.58 and 0.782

Q: What about the cell count [7, 15] of the same compound?
A: 4510 and 5800 and 5520

Q: And the cell count [7, 16]?
A: 5490 and 5740 and 5510

Q: What about the z-score [8] of the same compound?
A: -1.38 (inactive) and -0.82 (inactive)

Q: For `CCCCCCCC/C=C\CCCCCCCC(N)=O`, which remaining activity [3] is on record?
A: 107% (inactive)

Q: What about the fold change [7, 13] of the same compound?
A: 0.955 (inactive) and 0.909 (inactive) and 1 (inactive)

Q: And the fold change [7, 14]?
A: 1.2 and 0.885 and 0.621

Q: And the cell count [7, 15]?
A: 5390 and 5900 and 8530

Q: What about the cell count [7, 16] of the same compound?
A: 5650 and 6490 and 8490

Q: And the z-score [8]?
A: -0.84 (inactive)

Q: With `COc1cc(/C=C(\C#N)C(N)=O)cc(CSc2nc3ccccc3s2)c1O` as the compound, how does the remaining activity [3] read?
A: 115% (inactive)

Q: What about the fold change [7, 13] of the same compound?
A: 0.859 (inactive) and 0.896 (inactive)

Q: What about the fold change [7, 14] of the same compound?
A: 1.08 and 1.29

Q: What about the cell count [7, 15] of the same compound?
A: 4790 and 8180

Q: What about the cell count [7, 16] of the same compound?
A: 5570 and 9130

Q: And the z-score [8]?
A: 5.03 (active)

Q: Which results are given for `COc1ccc(CCN(C)CCc2ccc(OC)c(OC)c2)cc1OC`?
A: inhibition [1]: -1% (inactive); fluorescence ratio (interference) [2]: 1 (inactive); remaining activity [3]: 104% (inactive); fold change [7, 13]: 0.949 (inactive) and 0.925 (inactive) and 0.899 (inactive); fold change [7, 14]: 1.08 and 1.5 and 0.778; cell count [7, 15]: 8830 and 6070 and 8850; cell count [7, 16]: 9310 and 6560 and 9840; z-score [8]: -0.285 (inactive) and -0.27 (inactive)

Q: Which remaining activity [3] does the source give for `CC(N)=NCc1cccc(CN)c1` here?
A: 107% (inactive)

Q: What about the fold change [7, 13] of the same compound?
A: 1.05 (inactive) and 0.837 (inactive)

Q: And the fold change [7, 14]?
A: 1.01 and 0.692

Q: And the cell count [7, 15]?
A: 6210 and 7850

Q: What about the cell count [7, 16] of the same compound?
A: 5900 and 9380

Q: What about the z-score [8] of the same compound?
A: 0 (inactive)

Q: With `COc1ccc(Br)cc1S(=O)(=O)NC(=O)/C=C/c1ccccc1Cc1ccc2ccccc2c1` as the compound, how does the remaining activity [3] read?
A: 102% (inactive)

Q: And the fold change [7, 13]?
A: 1.05 (inactive) and 0.853 (inactive)

Q: What about the fold change [7, 14] of the same compound?
A: 1.89 and 2.15

Q: And the cell count [7, 15]?
A: 9590 and 8680

Q: What about the cell count [7, 16] of the same compound?
A: 9110 and 10200

Q: What about the z-score [8] of the same compound?
A: 0.395 (inactive) and 0.085 (inactive)

Q: Which results are given for `O=C1Cc2c([nH]c3ccc(Br)cc23)-c2ccccc2N1`?
A: parasite load remaining [12]: 33% (inactive); viability [12]: 64.2%; inhibition [1]: 1% (inactive); fluorescence ratio (interference) [2]: 1 (inactive); remaining activity [3]: 115% (inactive); fold change [7, 13]: 1.11 (inactive) and 0.922 (inactive) and 1.05 (inactive); fold change [7, 14]: 0.981 and 0.403 and 0.535; cell count [7, 15]: 4020 and 4080 and 1060; cell count [7, 16]: 3640 and 4430 and 1010; z-score [8]: -0.785 (inactive) and -0.43 (inactive)

Q: With `CCCCCCCCCCCCC/C=C/[C@@H](O)[C@H](CO)NC(C)=O` as the compound, how does the remaining activity [3] read?
A: 114% (inactive)

Q: What about the fold change [7, 13] of the same compound?
A: 0.919 (inactive) and 1.02 (inactive) and 0.95 (inactive)

Q: And the fold change [7, 14]?
A: 1.09 and 0.67 and 0.924

Q: What about the cell count [7, 15] of the same compound?
A: 5360 and 6170 and 8250

Q: What about the cell count [7, 16] of the same compound?
A: 5840 and 6040 and 8680

Q: And the z-score [8]?
A: -1.23 (inactive)

Q: For `CC(C)(C)c1cc(O)c(C(C)(C)C)cc1O`, which remaining activity [3] is on record?
A: 129% (inactive)

Q: And the fold change [7, 13]?
A: 1.1 (inactive) and 0.907 (inactive)

Q: What about the fold change [7, 14] of the same compound?
A: 1.08 and 0.716

Q: And the cell count [7, 15]?
A: 1530 and 6190

Q: And the cell count [7, 16]?
A: 1390 and 6820

Q: What about the z-score [8] of the same compound?
A: -0.7 (inactive)

Q: For `CCCCCCCC/C=C\CCCCCCCC(=O)NCCO`, which inhibition [1] is on record?
A: -1% (inactive)

Q: And the fluorescence ratio (interference) [2]?
A: 1 (inactive)

Q: And the remaining activity [3]?
A: 112% (inactive)

Q: And the fold change [7, 13]?
A: 1.03 (inactive) and 1.01 (inactive) and 0.976 (inactive)

Q: And the fold change [7, 14]?
A: 0.948 and 0.828 and 0.812

Q: And the cell count [7, 15]?
A: 10400 and 5960 and 9000

Q: What about the cell count [7, 16] of the same compound?
A: 10100 and 5900 and 9210

Q: And the z-score [8]?
A: -1.28 (inactive) and -0.79 (inactive)

Q: Which inhibition [1] does the source give for `CN(C)c1ccc(/C=C2\C(=O)Nc3ccccc32)cc1` here?
A: -2% (inactive)

Q: What about the fluorescence ratio (interference) [2] of the same compound?
A: 0.9 (inactive)

Q: And the remaining activity [3]?
A: 109% (inactive)

Q: And the fold change [7, 13]?
A: 1.15 (inactive) and 1.05 (inactive) and 0.834 (inactive)

Q: And the fold change [7, 14]?
A: 1.24 and 1.39 and 0.903

Q: What about the cell count [7, 15] of the same compound?
A: 7000 and 1360 and 6590

Q: And the cell count [7, 16]?
A: 6070 and 1300 and 7900

Q: What about the z-score [8] of the same compound?
A: 3.25 (active) and 0.195 (inactive)

Q: Which inhibition [1] does the source give for `Oc1cc2c(cc1O)C(c1ccccc1)CNCC2` (stereo not drawn) here?
A: -3% (inactive)

Q: What about the fluorescence ratio (interference) [2] of the same compound?
A: 1 (inactive)

Q: And the remaining activity [3]?
A: 113% (inactive)

Q: What about the fold change [7, 13] of the same compound?
A: 0.993 (inactive) and 0.954 (inactive)

Q: And the fold change [7, 14]?
A: 1.37 and 0.889

Q: What about the cell count [7, 15] of the same compound?
A: 10500 and 10200

Q: What about the cell count [7, 16] of the same compound?
A: 10600

Q: What about the z-score [8] of the same compound?
A: 0.58 (inactive) and 0.48 (inactive)
